Test results as given in PubChem BioAssay AID743019 (Broad Institute, 2013).
Out of some 1,000 compounds screened, about 25 (2%) were called active.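 The calls were made as follows: active = rising signal whose fitted curve reaches the 0.54 level within the top valid dose, showing a melting point (actives reach about 13 µM in these data); inactive = the rest, including activity in the opposite direction.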 The list is a sample of the results.

Assay: SYPRO orange dye artefact, no FGF22 present – biochemical, cherry-picked samples, RT-PCR instrument, artefact control for FGF22 binder project, dose response (AID 743019); also: value is where the raw curve crosses a fixed level and not half-maximal
Conditions: compound-only SYPRO orange thermal shift counter-screen, no protein; at 38 µM (top of the series) unless noted

Structure (SMILES) | outcome
COc1cc([N+](=O)[O-])ccc1NC(=O)CN1CCCC1 | inactive
C[C@H]1CN([C@@H](C)CO)C(=O)Cc2cc(NC(=O)Cc3cn(C)c4ccccc34)ccc2O[C@@H]1CN(C)Cc1ccccc1 | inactive [at 42 µM]
Cc1ccc(S(=O)(=O)N(C)C[C@@H]2Oc3cc(C4=CCCC4)ccc3S(=O)(=O)N([C@@H](C)CO)C[C@@H]2C)cc1 | inactive [at 42 µM]
O=C(NN1C(=O)C2C3C=CC(O3)C2C1=O)c1ccccc1 (stereo not given) | inactive
O=C(N[C@@H]1C=C[C@H](CC(=O)N2CCCCC2)O[C@H]1CO)c1cccc(F)c1 | inactive
CCn1ccnc1CN(C)C(=O)c1ccc2nc(Cc3ccc(OC)cc3)oc2c1 | inactive
C[C@@H]1CN([C@@H](C)CO)S(=O)(=O)c2ccc(-c3ccncc3)cc2O[C@@H]1CN(C)C(=O)Nc1ccc(F)cc1 | inactive
O=C(N/N=C/c1ccc([N+](=O)[O-])cc1)c1c[nH]c2ccccc12 | inactive
COc1ccccc1NC(=O)N1[C@H](C#N)[C@H](c2ccccc2)[C@H]1CO | inactive [at 42 µM]
O=C(NCCc1c[nH]c2ccccc12)C(=O)NCC1CCCO1 (stereo not given) | inactive
O=C(c1ccccc1F)N1CC(=O)N2[C@H](C1)[C@H](c1ccc(-c3ccc(F)cc3)cc1)[C@@H]2CO | inactive [at 42 µM]
CS(=O)(=O)c1ccc2nc(NC(=O)c3ccc(Cl)nc3)sc2c1 | inactive
OC[C@H]1[C@H](c2ccc(-c3cccnc3)cc2)[C@H]2CN(Cc3ccccn3)CCCCN21 | inactive
O=C(Nc1ccccc1F)N1[C@H](CO)[C@H]2c3ccccc3NC[C@H]21 | inactive [at 42 µM]
NS(=O)(=O)c1cccc(NC(=O)COC(=O)c2cc([N+](=O)[O-])ccc2N2CCCC2)c1 | inactive
Cc1ccc(NC(=O)Nc2cccnc2)cc1 | inactive
O=C(N/N=C/c1ccc(Cl)c(Cl)c1)c1ccc2nc[nH]c2c1 | inactive
Cc1ccc(S(=O)(=O)Nc2nc3ccccc3s2)cc1[N+](=O)[O-] | inactive
O=C(Nc1nnc(-c2ccccc2F)s1)c1ccccc1F | inactive
O=C(C[C@H]1CC[C@H]2[C@@H](COC[C@H](O)CN2S(=O)(=O)c2cccc(Cl)c2)O1)Nc1ccccc1 | inactive [at 42 µM]
COCCN(C(=O)C(C)C)c1nnc(-c2ccc(C(C)(C)C)cc2)s1 | inactive
C[C@H]1CN([C@@H](C)CO)S(=O)(=O)c2ccc(C3=CCCC3)cc2O[C@H]1CN(C)C(=O)Nc1ccc2c(c1)OCO2 | inactive [at 42 µM]
COc1ccc(-c2cc(=O)oc3cc(OCC(=O)N[C@@H](Cc4c[nH]c5ccccc45)C(=O)O)ccc23)cc1 | inactive
O=S(=O)(ON(c1ccccc1)S(=O)(=O)c1ccccc1)c1ccccc1 | inactive
O=C(Cc1cccnc1)N[C@H]1CC[C@H](CCn2cc(-c3ccccc3F)nn2)O[C@H]1CO | inactive

Structure (SMILES) | outcome
CC(=O)Nc1ccc(S(=O)(=O)N(CCc2ccccc2)CC(=O)N/N=C/c2ccc(C(=O)O)cc2)cc1 | inactive
CCCOc1ccc(NC(=O)CC2C(=O)N(C)C(=S)N2Cc2ccc3c(c2)OCO3)cc1 (stereo not given) | inactive
CC(C)NC(=O)N1C[C@@H]2[C@H](c3ccccc31)[C@H](CO)N2C(=O)c1ccccn1 | inactive [at 42 µM]
O=C(N/N=C/c1ccc(OCc2ccccc2)cc1)c1ccc(O)cc1 | inactive
C[C@@H]1CCCCO[C@@H](CN(C)Cc2ccncc2)[C@H](C)CN([C@H](C)CO)C(=O)c2cc(NC(=O)Cc3ccccc3)ccc2O1 | inactive
Cc1cccc(S(=O)(=O)N2C[C@@H](O)COC[C@H]3O[C@H](CC(=O)Nc4ccc(-c5ccccc5)cc4)CC[C@@H]32)c1 | inactive [at 42 µM]
CN1C(=O)c2cccc3c(N)ccc(c23)C1=O | inactive
CN1C(=O)c2cc(NC(=O)c3cccc(F)c3)ccc2OC[C@@H]2O[C@H](CC(=O)N3CCc4ccccc4C3)CC[C@@H]21 | inactive
COc1ccccc1C(=O)NNC(=O)c1ccc(NC(=O)c2ccccc2)cc1 | inactive
C[C@@H]1CN([C@H](C)CO)S(=O)(=O)c2ccc(-c3ccncc3)cc2O[C@@H]1CN(C)C(=O)Nc1ccc(C(F)(F)F)cc1 | inactive
Cc1c(CCO)sc[n+]1CC(=O)OC12CC3CC(CC(C3)C1)C2 | inactive
COc1ccc(-c2ccc([C@H]3[C@H]4CN(C(=O)c5ccc6c(c5)OCO6)CCCCN4[C@H]3CO)cc2)cc1 | inactive [at 42 µM]
CC(=O)N1c2ccc(S(=O)(=O)N3CCC(C(=O)NCc4ccc(F)cc4)CC3)cc2CC1C (stereo not given) | inactive
CC(C)NC(=O)N(C)C[C@@H]1Oc2c(NC(=O)c3nc4ccccc4s3)cccc2C(=O)N([C@H](C)CO)C[C@H]1C | inactive [at 42 µM]
CCCCN1CC(N2CCN(Cc3cccc(C)c3)CC2)CS1(=O)=O (stereo not given) | inactive
Cc1ccc(NC(=O)O/N=C/c2cccc([N+](=O)[O-])c2)cc1 | inactive
CC(=O)NC[C@@H]1[C@@H](c2ccccc2)[C@@H](CO)N1C(=O)Cc1cccnc1 | inactive [at 42 µM]
O=C(COc1ccc([N+](=O)[O-])cc1)Nc1cccc(C(=O)Nc2ccccc2C(=O)O)c1 | inactive
CC(C)(C)N1C(=O)c2c(C(=O)OCc3ccccc3)[nH]c(-c3ccccc3)c2C1=O | inactive
COc1cc(NC(=O)c2ccc3c(c2)OCO3)ccc1NC(=O)c1cccs1 | inactive
O=C(C[C@H]1C[C@@H]2c3cc(NC(=O)Nc4ccc(C(F)(F)F)cc4)ccc3O[C@@H]2[C@@H](CO)O1)NCC1CC1 | inactive [at 10 µM]
CNC[C@@H]1Oc2ccc(NC(=O)C3CCCCC3)cc2C(=O)N([C@@H](C)CO)C[C@H]1C | inactive
COCC(=O)Nc1ccc2c(c1)OC[C@H](C)N(C)C[C@@H](C)[C@@H](OC)CN(C)C2=O | inactive [at 42 µM]
O=C(N/N=C/c1c[nH]c2ccccc12)c1cc2ccccc2o1 | inactive
Cc1ccc(S(=O)(=O)NCCC(=O)Nc2ccc(C)c(Cl)c2)cc1C | inactive
